Measurements as given in PubChem BioAssay AID2284167 (EPA ToxCast).
Results filed as inconclusive are left out. Active and inactive are the calls of the source. How the source made its calls: active means hit-call score of the fitted dose curve at least 0.9, where 1 is the maximum; inconclusive means response in the unintended direction; inactive means score below 0.9.

These compounds were tested against human Neurotensin Receptor NT1 Agonism, NTSR1 (gene 4923) (UniProt P30989) (assay: ERF_FR_GPCR_hNTSR1: Eurofins (ERF) G Protein-Coupled Receptor (GPCR) Radioligand Binding LeadHunter Assay for human Neurotensin Receptor NT1 Agonism).
Description: ERF_FR_GPCR_hNTSR1 is a biochemical, single-readout assay that uses extracted gene-proteins in a cell-free assay. Measurements were taken 1 hour after chemical dosing in a 96-well plate. See NT1 Human Neurotensin GPCR Binding (Agonist Radioligand) Assay, Cerep.ERF_FR_GPCR_hNTSR1 is an assay component calculated from the ERF_FR_GPCR_hNTSR1 assay. It is designed to measure radioligand binding using a type of binding reporter as detected by scintillation counting with radiometry technology.Data from the assay component ERF_FR_GPCR_hNTSR1 was analyzed at the assay endpoint, ERF_FR_GPCR_hNTSR1, in the positive analysis fitting direction relative to DMSO as the negative control and baseline of activity. Using a type of binding reporter, gain-of-signal activity can be used to understand changes in binding as they relate to gene NTSR1. To generalize the intended target to other relatable targets, this assay endpoint is annotated to the gpcr intended target family, where the subfamily is neurotensin.
Human cells are incubated for 60 minutes at 4 C with [125I]Tyr3-neurotensin ligand (0.05 nM) and neurotensin as control inhibitor. Test Sample Requirements: Minimum for 1) Screen: 60 ul of 10 mM stock -OR- 1 mg (pre-weighed) for 10 uM final testing. 2) Dose Response: 90 ul of 10 mM stock -OR- 1 mg (pre-weighed) for a top concentration at 10 uM.

human Neurotensin Receptor NT1 Agonism, NTSR1 (gene 4923), sequence (P30989 whole entry, looked up): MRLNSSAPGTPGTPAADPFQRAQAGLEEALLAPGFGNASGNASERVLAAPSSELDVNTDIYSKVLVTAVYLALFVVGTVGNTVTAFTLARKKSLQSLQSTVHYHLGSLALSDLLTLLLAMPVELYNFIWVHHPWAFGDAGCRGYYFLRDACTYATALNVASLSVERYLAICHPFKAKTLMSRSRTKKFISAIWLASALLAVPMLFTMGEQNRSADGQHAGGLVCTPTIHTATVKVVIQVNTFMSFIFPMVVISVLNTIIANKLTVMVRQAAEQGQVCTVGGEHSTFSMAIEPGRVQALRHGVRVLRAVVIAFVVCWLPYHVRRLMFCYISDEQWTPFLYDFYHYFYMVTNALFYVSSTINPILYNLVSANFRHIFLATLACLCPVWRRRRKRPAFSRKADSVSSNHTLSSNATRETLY

| Compound | AC50 |
| --- | --- |
| O=C(/C=C/c1ccc(O)cc1)CC(=O)/C=C/c1ccc(O)cc1 | 2990 nM (active) |
